The results in this text go back to PubChem BioAssay (NCI).

About 83,000 compounds went through this panel and 20% of them were active in at least one assay; those are over-represented in the sample as a whole.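 For each line, cells grew in 96-well plates with the test compound present at a single concentration for 48 hours.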 Values without a mark were called inactive. Calls of active or inactive are those of the source. How the source made its calls: active means growth percent below 10; inactive means the rest.

What all share (assay): NCI-60 one-dose screen, 48 h (100 = growth as untreated, 0 = no growth, -100 = all killed)
Settings in all cases: 10 µM

Experiment [1] deals with DU-145 prostate.
For experiment [2], the system named is K-562 leukemia.
Experiment [3] relates to MDA-MB-231 breast.
In experiment [4] the test system is RXF 393 renal.
The test system of experiment [5] is SF-268 CNS.
Experiment [6] has as its system SF-295 CNS.
The subject of experiment [7] is SF-539 CNS.
Experiment [8] deals with UACC-257 melanoma.
Experiment [9] relates to M14 melanoma.
For experiment [10], the system named is HCT-15 colon.
The test system of experiment [11] is HT29 colon.
In experiment [12] the test system is SNB-75 CNS.
The subject of experiment [13] is SNB-19 CNS.
The test system of experiment [14] is U251 CNS.
Experiment [15] has as its system PC-3 prostate.
For experiment [16], the system named is SK-MEL-5 melanoma.
Experiment [17] concerns UACC-62 melanoma.
Experiment [18] has as its system LOX IMVI melanoma.
Experiment [19] deals with SK-MEL-28 melanoma.
Experiment [20] relates to MALME-3M melanoma.

Turning to `CC(C1=C(CN(C(=O)Cc2cn(-c3ccccc3)nc2-c2ccc(Cl)cc2)C(C)C)Cc2ccccc21)c1ccccn1` (stereo unspecified), the growth in [1] is 81%; in experiment [2], 43.4%; in experiment [3] it was 60.2%; in [4], 86.7%; in [5], 74.5%; in experiment [6], 75.2%. The growth in experiment [7] was 87.2%; in experiment [8], 67.3%; in [9] it was 64.7%; in [10], 54.2%; in experiment [11] it was 32.9%; in experiment [12], 80.7%. The growth in [13] is 76.9%; in experiment [14] it was 67.6%; in experiment [15] it was 41.7%; in [16], 46.1%; in experiment [17], 63.6%; in experiment [18], 69.2%. Also, the growth in experiment [19] is 91.9%.

For `COc1cc(C2CC(c3ccccc3)=NN2C(C)=O)cc(OC)c1OC` (stereo unspecified), the growth in experiment [1] is 49.3%; in [2] it was 36.9%; in experiment [3], 75.3%; in experiment [4], 55%; in [5], 46.2%; in [6], 7.61% (active). The growth in experiment [7] is 28.3%; in experiment [8] it was 64%; in experiment [9], 29.7%; in [10], 25.6%; in experiment [11] it was 11.4%; in [12], -17.1% (active). In addition, the growth is 49% in experiment [13]; 27.7% in experiment [14]; 37.3% in [15]; 35.3% in experiment [16]; 44.6% in [17]; 41.7% in experiment [18]. Also, the growth in experiment [19] is 59.3%.

As to `NC(N)=N/N=C(\c1ccccc1)C(O)c1ccccc1` (stereo unspecified), the growth was 112% in experiment [1]; 90.7% in [2]; 96.2% in experiment [20]; 100% in experiment [3]; 98.8% in [4]; 102% in experiment [6]. Further, the growth in experiment [7] was 111%; in experiment [8] it was 101%; in [9], 97.3%; in experiment [10], 111%; in experiment [11], 92.3%; in [12] it was 93.7%. Also, the growth was 95.3% in experiment [13]; 106% in [14]; 94.6% in [15]; 103% in experiment [16]; 94.6% in [17]; 94.2% in [18]. Moreover, the growth in [19] was 107%.

Turning to `Cc1ccc(NC(=S)NNC(=S)Nc2ccc(C)cc2)cc1`, the growth in [1] was 102%; in [2] it was 19.4%; in [3], 72.5%; in [4], 91.5%; in [5] it was 85%; in experiment [6] it was 30%. The growth is 62.5% in experiment [7]; 75.8% in experiment [8]; 44.2% in experiment [9]; 44.1% in experiment [10]; 82.6% in experiment [11]; 40.2% in experiment [12]. The growth in experiment [13] was 65.4%; in experiment [14], 56.8%; in experiment [15], 77.2%; in experiment [16] it was 55.6%; in [17] it was 48.2%; in [18], 75.3%. For the same compound, in experiment [19], the growth was 70.8%.

In the case of `CCOc1ccccc1/C=N\N=C(\N)N/N=C/c1ccccc1OCC`, the growth in experiment [1] is 46.1%; in experiment [2] it was 16.3%; in experiment [3], 52.5%; in experiment [4], -1.54% (active); in [5], 47.2%; in experiment [6], 23.4%. For the same compound, the growth was 17.3% in [7]; 39.1% in [8]; 12.7% in experiment [9]; 24.7% in [10]; 10.7% in [11]; -3.85% (active) in [12]. Further, the growth in experiment [13] was 43%; in [14], 38.3%; in [15], 31.9%; in experiment [16] it was 17.8%; in [17] it was 30.9%; in experiment [18], 30.9%. Besides, the growth in experiment [19] was 42.9%.

Take `CCCCN1C(=O)CC(SC2CC(=O)N(CCCC)C2=O)C1=O` (stereo unspecified): the growth in experiment [1] is 103%; in experiment [2] it was 118%; in experiment [3], 108%; in experiment [4], 122%; in experiment [5] it was 101%; in experiment [6] it was 109%. In addition, the growth in [7] is 105%; in experiment [8] it was 98.6%; in experiment [9] it was 113%; in experiment [10], 120%; in experiment [11], 76.1%; in experiment [12], 87.4%. For the same compound, the growth in [13] was 99.5%; in experiment [14], 107%; in experiment [15], 99.4%; in [16], 104%; in experiment [17] it was 96.6%; in experiment [18], 95%. Also, the growth in experiment [19] was 121%.

Regarding `c1ccc(CCCCc2ccc3ccccc3n2)cc1`, the growth in experiment [1] is 111%; in [2], 102%; in [20], 98.2%; in [3] it was 106%; in experiment [5], 99%; in [6], 106%. In addition, the growth in [7] was 101%; in [8] it was 103%; in experiment [9], 98.1%; in experiment [10] it was 90.1%; in [11] it was 87.1%; in [12], 93.6%. Besides, the growth in experiment [13] was 105%; in experiment [14], 90.6%; in experiment [15], 77.1%; in experiment [16], 109%; in [17] it was 102%; in [18] it was 96.1%. The growth in [19] was 104%.

In the case of `CN(C)c1nc(N)c2nccnc2n1`, the growth in experiment [1] was 108%; in experiment [2] it was 128%; in [3] it was 108%; in [4], 115%; in experiment [5] it was 101%; in [6] it was 84.4%. The growth in experiment [7] was 105%; in [8], 111%; in experiment [9] it was 117%; in experiment [10] it was 120%; in [11], 110%; in [12] it was 84.8%. In addition, the growth in [13] was 104%; in experiment [14] it was 112%; in experiment [16], 107%; in experiment [17] it was 98%; in [18], 95.1%; in [19], 118%.
